Test results reported in the supplement of paper PMC7156485.
± gives the standard deviation of the averaged measurements.

Each molecule was assayed on TDF (assay: cell number relative to DMSO (% of DMSO); higher = more cells (less growth inhibition / toxicity)). Conditions: concentration: 10 µM; 24 h.
How it was run: (§1)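 After 24 h at 37 °C with compounds at 10 µM, in triplicate, HCC1569 and TDF cells were fixed with 3.7% formaldehyde. Immunostaining used a rabbit anti-H1.0 antibody and an AlexaFluor 647 secondary, with DAPI, and six fields per well were imaged at ×10. H1.0 nuclear intensity or cell number is presented as percent of the plate control, from the median of replicates, with HCC1569 values smoothed for positional effects.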
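Wherever H1.0 immunofluorescence intensity relative to DMSO is given: TDF is a line of transformed human dermal fibroblasts of mesenchymal origin.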
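Wherever cell number relative to DMSO is given: TDF denotes transformed human dermal fibroblasts of mesenchymal origin.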

Structure (SMILES) | cell number
COc1ccc2c(c[n+](C)c3c4cc5c(cc4ccc23)OCO5)c1OC.[Cl-] [Chelerythrine] | 17.4
O.O=P1(N(CCCl)CCCl)NCCCO1 (stereo not drawn) [Cyclophosphamide monohydrate] | 61.2
CN1C2CCC1CC(OC(c1ccccc1)c1ccccc1N)C2 (stereo not drawn) [Aminobenztropine] | 97.9
C[N+](C)(C)CCCCCCCCCC[N+](C)(C)C.[Br-].[Br-] [Decamethonium dibromide] | 100
Cl.NCCc1ccc(O)cc1 [4-Hydroxyphenethylamine hydrochloride] | 100
CCCN1CCCC2Cc3nc(N)ncc3CC21.Cl.Cl (stereo not drawn) [Quinelorane dihydrochloride] | 113
NC(CCP(=O)(O)O)C(=O)O (racemic) | 101
Cl.O=C(CCCN1CCC2(CC1)C(=O)NCN2c1ccccc1)c1ccc(F)cc1 [Spiperone hydrochloride] | 87.3
CN1CC[C@@]2(C)c3cc(OC(=O)Nc4ccccc4)ccc3N(C)[C@@H]12 | 90.6
CCCN(CCC)C1CCc2cccc(O)c2C1 (racemic) | 88.4
COc1cc2c(c(OC)c1OC)-c1ccc(OC)c(=O)cc1C(NC(C)=O)CC2 (stereo not drawn) [Colchicine] | 9.12 ± 1.6
Br.COC(=O)C1=CCCN(C)C1 [Arecoline hydrobromide] | 102
CCCN1CCCC2Cc3[nH]ncc3CC21 (racemic) | 96.7
BrC1C(Br)C(Br)C(Br)C(Br)C1Br (stereo not drawn) | 106
NCC(CP(=O)(O)O)c1ccc(Cl)cc1 (stereo not drawn) [Phaclofen] | 100
CC1=CC(=O)c2c(O)cccc2C1=O [Plumbagin] | 46.8
Cl.OC1CCCCC1N1CCC(c2ccccc2)CC1 (stereo not drawn) [Vesamicol hydrochloride] | 104
CN1C2CCC1CC(OC(=O)c1cc(Cl)cc(Cl)c1)C2 (stereo not drawn) [3-Tropanyl-3,5-dichlorobenzoate] | 106
CC(=O)OC1CC2CCC3C(CCC4(C)C3CC([N+]3(C)CCCCC3)C4OC(C)=O)C2(C)CC1[N+]1(C)CCCCC1.[Br-].[Br-] (stereo not drawn) [Pancuronium bromide] | 96.9
O=C1C=C2C=CC3CC2(O1)C1CCCCN31 (stereo not drawn) [Securinine] | 76.4

Structure (SMILES) | cell number
C=C1C(C)C2C(Cc3ccccc3)NC(=O)C23OC(=O)C=CC(O)CCCC(C)CC=CC3C1O (stereo not drawn) [Cytochalasin B] | 63.7
CC12CCC(O)CC1CCC1C2CCC2(C)C(C(=O)CO)CCC12 (stereo not drawn) [3-alpha,21-Dihydroxy-5-alpha-pregnan-20-one] | 89
CCN1CC2(C)CCC(O)C34C5CC6C(OC)CC(O)(C(CC23)C14)C5C6O (stereo not drawn) [Karakoline] | 99.5 ± 1.5
CC(C)c1cc2c(c(O)c1O)C1(C(=O)O)CCCC(C)(C)C1CC2 (stereo not drawn) [Carnosic acid] | 99.9
Cc1sc2c(c1C)C(c1ccc(Cl)cc1)=N[C@@H](CC(N)=O)c1nnc(C)n1-2 | 67.9
CCN(CCCl)Cc1ccccc1Br.Cl [DSP-4 hydrochloride] | 103
CCc1c(C(=O)OC)ncc2[nH]c3cc(OC)c(OC)cc3c12 [Methyl 6,7-dimethoxy-4-ethyl-beta-carboline-3-carboxylate] | 99.5
Cc1cc(C2CCCN2C)on1 (stereo not drawn) | 102
CC1=CC23C(=O)C(C=C(CO)C(O)C2(O)C1O)C1C(CC3C)C1(C)C (stereo not drawn) [Ingenol] | 107
C=C(C)C1Cc2c(ccc3c2OC2COc4cc(OC)c(OC)cc4C2C3=O)O1 (stereo not drawn) [Rotenone] | 16.2 ± 0.54
OC1CN2CCCC(O)C2C1O (stereo not drawn) [Swainsonine] | 98.6
CN(C(=O)Cc1ccc(Cl)c(Cl)c1)C(CN1CCCC1)c1cccc(OCC(=O)O)c1.Cl (stereo not drawn) [ICI 204,448 hydrochloride] | 104
CC(C(O)CCC(C)(C)O)C1CCC2(O)C3=CC(=O)C4CC(O)C(O)CC4(C)C3CCC12C (stereo not drawn) [Ecdysone] | 112
Cl.NN=C(N)N [Aminoguanidine hydrochloride] | 109
C[N+]1(C)CCN(c2ccccc2)CC1.[I-] [1,1-Dimethyl-4-phenyl-piperazinium iodide] | 93
CC1OC(C[N+](C)(C)C)CC1O.[Cl-] (single isomer, unassigned; (+)) [(+)-Muscarine chloride] | 116
NC(N)=NOCC[C@H](N)C(=O)O.O=S(=O)(O)O [L-Canavanine sulfate] | 81.3
COC(C)C(O)(C(=O)OCC1=CCN2CCC(O)C12)C(C)C (stereo not drawn) [Heliotrine] | 105
Br.COc1c2c(cc3c1OCO3)CCN(C)C2 [Hydrocotarnine HBr] | 107

These molecules were tested on TDF (assay: H1.0 immunofluorescence intensity relative to DMSO (% of DMSO); higher = stronger H1.0 induction, active = 120 or more). Conditions: concentration: 10 µM; 24 h.
How it was run: as §1

Structure (SMILES) | H1.0 immunofluorescence intensity
COc1ccc2c(c[n+](C)c3c4cc5c(cc4ccc23)OCO5)c1OC.[Cl-] [Chelerythrine] | 139 (active)
O.O=P1(N(CCCl)CCCl)NCCCO1 (stereo not drawn) [Cyclophosphamide monohydrate] | 116 (inactive)
CN1C2CCC1CC(OC(c1ccccc1)c1ccccc1N)C2 (stereo not drawn) [Aminobenztropine] | 94.1 (inactive)
C[N+](C)(C)CCCCCCCCCC[N+](C)(C)C.[Br-].[Br-] [Decamethonium dibromide] | 91.7 (inactive)
Cl.NCCc1ccc(O)cc1 [4-Hydroxyphenethylamine hydrochloride] | 96.7 (inactive)
CCCN1CCCC2Cc3nc(N)ncc3CC21.Cl.Cl (stereo not drawn) [Quinelorane dihydrochloride] | 95 (inactive)
NC(CCP(=O)(O)O)C(=O)O (racemic) | 96.9 (inactive)
Cl.O=C(CCCN1CCC2(CC1)C(=O)NCN2c1ccccc1)c1ccc(F)cc1 [Spiperone hydrochloride] | 116 (inactive)
CN1CC[C@@]2(C)c3cc(OC(=O)Nc4ccccc4)ccc3N(C)[C@@H]12 | 106 (inactive)
CCCN(CCC)C1CCc2cccc(O)c2C1 (racemic) | 98 (inactive)
COc1cc2c(c(OC)c1OC)-c1ccc(OC)c(=O)cc1C(NC(C)=O)CC2 (stereo not drawn) [Colchicine] | 168 (active)
Br.COC(=O)C1=CCCN(C)C1 [Arecoline hydrobromide] | 93.3 (inactive)
CCCN1CCCC2Cc3[nH]ncc3CC21 (racemic) | 100 (inactive)
BrC1C(Br)C(Br)C(Br)C(Br)C1Br (stereo not drawn) | 97 (inactive)
NCC(CP(=O)(O)O)c1ccc(Cl)cc1 (stereo not drawn) [Phaclofen] | 95.8 (inactive)
CC1=CC(=O)c2c(O)cccc2C1=O [Plumbagin] | 109 (inactive)
Cl.OC1CCCCC1N1CCC(c2ccccc2)CC1 (stereo not drawn) [Vesamicol hydrochloride] | 94.2 (inactive)
CN1C2CCC1CC(OC(=O)c1cc(Cl)cc(Cl)c1)C2 (stereo not drawn) [3-Tropanyl-3,5-dichlorobenzoate] | 102 (inactive)
CC(=O)OC1CC2CCC3C(CCC4(C)C3CC([N+]3(C)CCCCC3)C4OC(C)=O)C2(C)CC1[N+]1(C)CCCCC1.[Br-].[Br-] (stereo not drawn) [Pancuronium bromide] | 98.8 (inactive)
O=C1C=C2C=CC3CC2(O1)C1CCCCN31 (stereo not drawn) [Securinine] | 102 (inactive)

Structure (SMILES) | H1.0 immunofluorescence intensity
C=C1C(C)C2C(Cc3ccccc3)NC(=O)C23OC(=O)C=CC(O)CCCC(C)CC=CC3C1O (stereo not drawn) [Cytochalasin B] | 125 (active)
CC12CCC(O)CC1CCC1C2CCC2(C)C(C(=O)CO)CCC12 (stereo not drawn) [3-alpha,21-Dihydroxy-5-alpha-pregnan-20-one] | 98.8 (inactive)
CCN1CC2(C)CCC(O)C34C5CC6C(OC)CC(O)(C(CC23)C14)C5C6O (stereo not drawn) [Karakoline] | 96.4 (inactive)
CC(C)c1cc2c(c(O)c1O)C1(C(=O)O)CCCC(C)(C)C1CC2 (stereo not drawn) [Carnosic acid] | 95.3 (inactive)
Cc1sc2c(c1C)C(c1ccc(Cl)cc1)=N[C@@H](CC(N)=O)c1nnc(C)n1-2 | 141 (active)
CCN(CCCl)Cc1ccccc1Br.Cl [DSP-4 hydrochloride] | 92.8 (inactive)
CCc1c(C(=O)OC)ncc2[nH]c3cc(OC)c(OC)cc3c12 [Methyl 6,7-dimethoxy-4-ethyl-beta-carboline-3-carboxylate] | 88.1 (inactive)
Cc1cc(C2CCCN2C)on1 (stereo not drawn) | 90.2 (inactive)
CC1=CC23C(=O)C(C=C(CO)C(O)C2(O)C1O)C1C(CC3C)C1(C)C (stereo not drawn) [Ingenol] | 94.7 (inactive)
C=C(C)C1Cc2c(ccc3c2OC2COc4cc(OC)c(OC)cc4C2C3=O)O1 (stereo not drawn) [Rotenone] | 147 (active)
OC1CN2CCCC(O)C2C1O (stereo not drawn) [Swainsonine] | 99.5 (inactive)
CN(C(=O)Cc1ccc(Cl)c(Cl)c1)C(CN1CCCC1)c1cccc(OCC(=O)O)c1.Cl (stereo not drawn) [ICI 204,448 hydrochloride] | 89.4 (inactive)
CC(C(O)CCC(C)(C)O)C1CCC2(O)C3=CC(=O)C4CC(O)C(O)CC4(C)C3CCC12C (stereo not drawn) [Ecdysone] | 90.8 (inactive)
Cl.NN=C(N)N [Aminoguanidine hydrochloride] | 93.8 (inactive)
C[N+]1(C)CCN(c2ccccc2)CC1.[I-] [1,1-Dimethyl-4-phenyl-piperazinium iodide] | 95.8 (inactive)
CC1OC(C[N+](C)(C)C)CC1O.[Cl-] (single isomer, unassigned; (+)) [(+)-Muscarine chloride] | 93 (inactive)
NC(N)=NOCC[C@H](N)C(=O)O.O=S(=O)(O)O [L-Canavanine sulfate] | 107 (inactive)
COC(C)C(O)(C(=O)OCC1=CCN2CCC(O)C12)C(C)C (stereo not drawn) [Heliotrine] | 91.4 (inactive)
Br.COc1c2c(cc3c1OCO3)CCN(C)C2 [Hydrocotarnine HBr] | 104 (inactive)
